Active and inactive are the calls of the source.
What was measured:
[1] = tested on: Plasmodium falciparum Sir2 (PF13_0152, Sir2A); experiment: pfSir2 binders on small-molecule microarrays, primary screen, biochemical, small-molecule microarray, 635 nm fluorescence (AID 1098); conditions: small-molecule microarray binding, fluorescence 635 nm; higher = more signal;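 further: score merges spot fluorescence intensity with its signal-to-noise ratio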
[2] = small-molecule microarray binders of probe aDKK1, primary screen, biochemical, biotinylated probe, 635/667 nm fluorescence (AID 1099); conditions: higher = more signal;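 further: score merges 667nm spot fluorescence with signal to noise across triplicate slides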
[3] = small-molecule microarray binders of probe aCHRDL2, primary screen, biochemical, biotinylated probe, 635/667 nm fluorescence (AID 1100); conditions: higher = more signal
[4] = splicing luciferase reporter signal modulators, primary screen, spliceosome inhibition project, cell-based, HEK293, splice +/- reporter (AID 1101); conditions: luminescence, 24 h, higher = more signal, called active from +8 up or from −8 down;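 further: HEK293 cells carrying a splicing-competent luciferase reporter gene; test concentration not given here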
[5] = molecular target: Fibroblast growth factor 10 (Homo sapiens) (UniProt O15520); experiment: FGF10 binders on small-molecule microarrays, primary screen, biochemical, small-molecule microarray, 635 nm fluorescence (AID 1102); conditions: FGF10 binding, fluorescence 635 nm, higher = more signal
[6] = tested on: glycogen synthase kinase-3 (GSK3A per assay name; protocol says GSK3B); experiment: GSK3 binders on small-molecule microarrays, primary screen, biochemical, small-molecule microarray, 635 nm fluorescence, GSK3A (AID 1103); conditions: small-molecule microarray binding, fluorescence 635 nm; higher = more signal; further: the record names both GSK3A and GSK3B
[7] = molecular target: Epidermal growth factor receptor (Homo sapiens) (UniProt P00533); experiment: EGFR binders on small-molecule microarrays, primary screen, biochemical, small-molecule microarray, 635 nm fluorescence (AID 1104); conditions: EGFR binding, higher = more signal;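 further: score merges 667 nm emission intensity with spot signal to noise over triplicate slides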
[8] = molecular target: Follistatin-related protein 3 (Homo sapiens) (UniProt O95633); experiment: FSTL3 binders on small-molecule microarrays, primary screen, biochemical, small-molecule microarray, 635 nm fluorescence (AID 1105); conditions: FSTL3 binding, higher = more signal;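 further: score merges emission near 667 nm and signal to noise per printed spot across three slides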
[9] = molecular target: Dickkopf-related protein 1 (Homo sapiens) (UniProt O94907); experiment: DKK1 binders on small-molecule microarrays, primary screen, biochemical, small-molecule microarray, 635 nm fluorescence scan (AID 1106); conditions: DKK1 binding, higher = more signal;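 further: score merges emission near 667 nm with signal to noise over three replicate slides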
[10] = tested on: Inhibin beta A chain (activin A); experiment: INHBA (activin A) binders on microarrays, primary screen, biochemical, small-molecule microarray, 635 nm fluorescence scan (AID 1107); conditions: small-molecule microarray binding, higher = more signal;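 further: mouse activin A protein probed at 4.33 µg/mL on printed slides; score merges bound-protein fluorescence near 667 nm with spot signal-to-noise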
[11] = tested on: Human papillomavirus type 1a protein E7 (residues 44-93); experiment: HPV1a E7 fragment binders on microarrays, primary screen, biochemical, small-molecule microarray, residues 44-93, 635 nm fluorescence (AID 1108); conditions: small-molecule microarray binding, fluorescence 635 nm; higher = more signal;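 further: E7 fragment applied at 1 µg/mL in TBST for 1 h at 4 C; score combines spot fluorescence with its signal to noise ratio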
[12] = modulators of HCV replicon luciferase signal, primary screen, HCV replication inhibitor project, Huh7 cells, luciferase reporter (AID 1109); conditions: 48 h, higher = more signal;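 further: huh7 hepatoma cells harbouring a luciferase neomycin HCV replicon reporter; luciferase luminescence as measure of HCV replicon replication; test concentration not given here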
[13] = molecular target: Left-right determination factor 2 (Homo sapiens) (UniProt O00292); experiment: LEFTY2 binders on small-molecule microarrays, primary screen, biochemical, small-molecule microarray, 635 nm fluorescence scan (AID 1110); conditions: LEFTY2 binding, higher = more signal
[14] = molecular target: Calmodulin-1 (Homo sapiens) (UniProt P0DP23); experiment: CALM1 binders on microarrays, EGTA buffer, profiling panel, biochemical, small-molecule microarray, Cy5-labelled CALM1 (AID 1111); conditions: Cy5-CALM1 binding fluorescence, higher = more signal;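 further: labelled calmodulin applied in Tris saline Tween buffer holding calcium plus EGTA and DTT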
[15] = molecular target: Calmodulin-1 (Homo sapiens) (UniProt P0DP23); experiment: calcium-bound CALM1 binders on microarrays, profiling panel, artefact control for SMM control-protein annotation, biochemical, small-molecule microarray, Cy5-labelled CALM1, plus calcium (AID 1112); conditions: Cy5-CALM1 binding fluorescence, higher = more signal;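 further: score merges spot fluorescence with signal to noise from triplicate slides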
[16] = small-molecule microarray binders of probe aWnt5a, primary screen, biochemical, biotinylated probe, 635/667 nm fluorescence (AID 1113); conditions: higher = more signal;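 further: score merges 667 nm fluorescence intensity with signal-to-noise per printed feature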
[17] = small-molecule microarray binders of probe aShh, primary screen, biochemical, biotinylated probe, 635/667 nm fluorescence (AID 1114); conditions: higher = more signal;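 further: probe is biotin-labelled aShh protein from a stem cell growth factor screen; measures binding of labelled protein to compounds printed on the slide; score merges feature fluorescence at 667 nm with signal-to-noise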
[18] = small-molecule microarray binders of probe aNog, primary screen, biochemical, biotinylated probe, 635/667 nm fluorescence (AID 1115); conditions: higher = more signal;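 further: probe is biotinylated aNog protein used at 0.15 µg/mL for 1 h at 4 C; z-score combines 667 nm fluorescence of each spot with its signal to noise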
[19] = molecular target: Torsin-1A-interacting protein 1 (Homo sapiens) (UniProt Q5JTV8); experiment: LAP1 binders from COS7 cell lysate, primary screen, small-molecule microarray, 635/667 nm fluorescence (AID 1116); conditions: COS7-hLAP1 lysate binding, 635 nm fluorescence, higher = more signal
[20] = molecular target: Alpha-bungarotoxin (Bungarus multicinctus) (UniProt P60615); experiment: alpha-bungarotoxin binders on microarray, profiling panel, artefact control for SMM control protein annotation, biochemical, small-molecule microarray, Alexa647 label, 635/667 nm fluorescence (AID 1117); conditions: alpha-BTX-A647 binding fluorescence, higher = more signal
Chain of Alpha-bungarotoxin (Bungarus multicinctus) (P60615 whole entry, looked up): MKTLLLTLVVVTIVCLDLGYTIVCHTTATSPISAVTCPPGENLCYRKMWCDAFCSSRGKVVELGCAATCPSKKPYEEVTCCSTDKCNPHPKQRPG

Chain of Dickkopf-related protein 1 (Homo sapiens) (O94907 whole entry, looked up): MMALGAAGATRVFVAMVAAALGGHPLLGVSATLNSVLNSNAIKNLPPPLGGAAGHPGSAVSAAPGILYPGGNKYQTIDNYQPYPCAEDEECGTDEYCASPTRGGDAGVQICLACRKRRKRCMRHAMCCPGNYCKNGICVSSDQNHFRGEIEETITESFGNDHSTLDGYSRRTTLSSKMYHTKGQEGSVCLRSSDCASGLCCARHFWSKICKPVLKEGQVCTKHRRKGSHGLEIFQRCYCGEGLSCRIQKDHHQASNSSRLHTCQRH
Chain of Epidermal growth factor receptor (Homo sapiens) (P00533 whole entry, looked up): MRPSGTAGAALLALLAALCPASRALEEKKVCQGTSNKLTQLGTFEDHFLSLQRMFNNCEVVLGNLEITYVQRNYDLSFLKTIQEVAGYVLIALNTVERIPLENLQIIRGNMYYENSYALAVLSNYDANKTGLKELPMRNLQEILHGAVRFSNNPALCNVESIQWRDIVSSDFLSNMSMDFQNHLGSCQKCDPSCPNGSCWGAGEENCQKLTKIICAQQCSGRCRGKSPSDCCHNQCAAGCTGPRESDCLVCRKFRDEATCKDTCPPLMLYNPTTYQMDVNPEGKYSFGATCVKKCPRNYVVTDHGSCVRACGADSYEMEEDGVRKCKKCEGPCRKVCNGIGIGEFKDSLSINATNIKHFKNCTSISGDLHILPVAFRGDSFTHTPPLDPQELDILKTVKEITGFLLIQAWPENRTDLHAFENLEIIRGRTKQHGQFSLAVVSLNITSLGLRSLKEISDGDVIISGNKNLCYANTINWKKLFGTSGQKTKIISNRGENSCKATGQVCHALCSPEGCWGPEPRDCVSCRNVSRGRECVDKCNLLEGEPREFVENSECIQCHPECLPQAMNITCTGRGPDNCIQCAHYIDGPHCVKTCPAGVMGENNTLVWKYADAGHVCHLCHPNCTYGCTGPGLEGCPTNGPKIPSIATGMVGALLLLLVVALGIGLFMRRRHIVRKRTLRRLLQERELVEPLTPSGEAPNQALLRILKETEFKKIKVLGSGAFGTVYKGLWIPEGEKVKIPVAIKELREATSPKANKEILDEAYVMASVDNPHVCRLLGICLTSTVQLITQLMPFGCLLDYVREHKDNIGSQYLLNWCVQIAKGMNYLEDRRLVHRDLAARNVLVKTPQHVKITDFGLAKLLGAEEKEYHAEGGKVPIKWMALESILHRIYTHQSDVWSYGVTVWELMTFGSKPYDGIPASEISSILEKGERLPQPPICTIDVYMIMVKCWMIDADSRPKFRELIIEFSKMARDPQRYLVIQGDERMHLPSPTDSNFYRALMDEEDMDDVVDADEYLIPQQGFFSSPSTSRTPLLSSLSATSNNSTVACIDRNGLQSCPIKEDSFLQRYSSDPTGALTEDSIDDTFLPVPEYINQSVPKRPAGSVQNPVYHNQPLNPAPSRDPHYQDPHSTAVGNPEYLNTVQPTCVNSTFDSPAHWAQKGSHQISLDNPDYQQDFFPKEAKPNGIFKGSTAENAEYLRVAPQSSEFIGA
Chain of Torsin-1A-interacting protein 1 (Homo sapiens) (Q5JTV8 whole entry, looked up): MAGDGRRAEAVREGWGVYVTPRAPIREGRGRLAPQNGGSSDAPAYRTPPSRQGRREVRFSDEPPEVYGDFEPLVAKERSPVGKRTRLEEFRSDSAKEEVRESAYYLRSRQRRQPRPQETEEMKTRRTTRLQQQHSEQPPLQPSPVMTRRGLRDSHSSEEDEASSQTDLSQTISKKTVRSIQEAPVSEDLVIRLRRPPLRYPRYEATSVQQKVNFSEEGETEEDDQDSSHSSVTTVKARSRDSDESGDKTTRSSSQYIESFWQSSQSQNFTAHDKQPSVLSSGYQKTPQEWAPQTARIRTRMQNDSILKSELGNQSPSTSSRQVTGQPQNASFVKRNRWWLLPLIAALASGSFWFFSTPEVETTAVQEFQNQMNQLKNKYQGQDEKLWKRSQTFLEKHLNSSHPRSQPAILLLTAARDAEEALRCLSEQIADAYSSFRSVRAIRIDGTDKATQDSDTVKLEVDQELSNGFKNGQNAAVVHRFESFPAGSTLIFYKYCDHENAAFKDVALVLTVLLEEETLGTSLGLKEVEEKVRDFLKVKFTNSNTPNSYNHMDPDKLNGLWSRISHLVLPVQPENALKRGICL
Chain of Fibroblast growth factor 10 (Homo sapiens) (O15520 whole entry, looked up): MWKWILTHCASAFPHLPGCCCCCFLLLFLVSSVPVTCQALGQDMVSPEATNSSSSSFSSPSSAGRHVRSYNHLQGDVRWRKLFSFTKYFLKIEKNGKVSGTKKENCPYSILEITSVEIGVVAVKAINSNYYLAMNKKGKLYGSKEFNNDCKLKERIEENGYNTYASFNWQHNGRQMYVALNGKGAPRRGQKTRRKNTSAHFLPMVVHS
Chain of Left-right determination factor 2 (Homo sapiens) (O00292 whole entry, looked up): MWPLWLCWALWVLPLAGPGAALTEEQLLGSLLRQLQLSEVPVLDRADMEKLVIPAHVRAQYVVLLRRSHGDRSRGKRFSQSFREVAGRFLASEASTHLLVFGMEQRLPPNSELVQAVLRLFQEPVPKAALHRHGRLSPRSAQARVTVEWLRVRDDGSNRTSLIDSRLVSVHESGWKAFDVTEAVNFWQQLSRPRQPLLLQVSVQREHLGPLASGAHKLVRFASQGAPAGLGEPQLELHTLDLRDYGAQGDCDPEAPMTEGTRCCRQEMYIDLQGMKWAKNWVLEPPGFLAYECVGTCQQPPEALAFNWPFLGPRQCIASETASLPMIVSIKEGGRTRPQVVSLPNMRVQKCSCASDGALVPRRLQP
Chain of Follistatin-related protein 3 (Homo sapiens) (O95633 whole entry, looked up): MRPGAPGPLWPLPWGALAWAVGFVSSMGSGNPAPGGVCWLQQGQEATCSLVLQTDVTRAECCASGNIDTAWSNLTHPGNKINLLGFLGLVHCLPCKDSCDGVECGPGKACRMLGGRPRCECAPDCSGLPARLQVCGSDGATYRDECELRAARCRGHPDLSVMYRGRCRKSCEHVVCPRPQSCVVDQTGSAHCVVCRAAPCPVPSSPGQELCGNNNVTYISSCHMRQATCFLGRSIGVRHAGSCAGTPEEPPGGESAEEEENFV

Compound | composite z-score [1] | composite z-score [2] | composite z-score [3] | z-score [4] | composite z-score [5] | composite z-score [6] | composite z-score [7] | composite z-score [8] | composite z-score [9] | composite z-score [10] | composite z-score [11] | z-score [12] | composite z-score [13] | composite z-score [14] | composite z-score [15] | composite z-score [16] | composite z-score [17] | composite z-score [18] | composite z-score [19] | composite z-score [20]
O=C1O[C@@H](c2ccccc2)[C@@H](c2ccccc2)N2[C@@H](c3ccc(OCCO)cc3)[C@]3(C(=O)Nc4ccccc43)[C@@H](C(=O)O)[C@H]12 | 0.327 | -0.483 | 0.273 | -0.715 (inactive) | 0.119 | -0.739 | -0.38 | -0.415 | -0.32 | 0.758 | 0.908 | -1.47 | -0.318 | -0.0663 | 0.883 | 0.779 | 0.297 | 2.26 | -0.308 | 0.323
N#Cc1ccc(NN2C(C(O)c3ccc(F)cc3)C=CC3C(=O)N(c4ccccc4)C(=O)C32)cc1 (stereo not given) | 1.3 | 0.151 | 0.581 | 1.52 (inactive) | -0.286 | -0.0563 | -0.746 | -0.0131 | -0.716 | 0.856 | 0.771 | -0.41 | -0.81 | 2.39 | 1.04 | 0.0334 | -0.0578 | 1.83 | 2.24 | 1.05
COc1ccc([Si](C)(C)[C@H]2[C@H](CC(=O)N(CCO)Cc3ccccc3)O[C@@]3(C(=O)N(Cc4cccc(N5CCOC5=O)c4)c4ccccc43)[C@@H]2C)cc1 | 1.18 | -0.21 | 0.0284 | -2.44 (inactive) | 0.0549 | 0.616 | 0.232 | 0.324 | 0.179 | 0.81 | 0.671 | -4.06 | 0.498 | 0.107 | -0.48 | -0.154 | -0.147 | -0.318 | 0.0843 | 0.429
COC(=O)[C@@]1(Cc2ccccc2)[C@@H]2C(=CC(=O)[C@H]2CC(=O)C(=O)N(C)C)CN1C(=O)c1ccccc1 | 0.971 | 1.08 | 1.17 | 2.93 (inactive) | 0.473 | 0.982 | 0.159 | 0.471 | -0.465 | 1.25 | 0.883 | -2.36 | 0.25 | 1.31 | 0.477 | 0.188 | 0.21 | 1.46 | 0.275 | 0.409
O=C1NC(=O)C2C1C=CC(C(O)c1cccc3ccccc13)N2Nc1ccc(Cl)cc1Cl (stereo not given) | 0.477 | 0.911 | 1.16 | 1.02 (inactive) | 0.46 | 0.267 | -0.459 | 0.0589 | -1.03 | 1.01 | 1.38 | -0.445 | -0.908 | 1.49 | 0.973 | 0.0654 | 0.481 | 1.4 | 0.723 | 1.1
CCCCO[C@H]1C[C@H]2C(I)=C[C@@H]1C(=O)[C@]21CO1 | 1.08 | -0.37 | -0.529 | -0.26 (inactive) | 0.104 | -0.487 | 0.0707 | 0.127 | 0.668 | 0.173 | -0.977 | -2.7 | 0.312 | -0.331 | -0.502 | -0.0735 | -0.0866 | 0.0327 | -0.243 | -0.0708
O=c1n(-c2ccccc2)c(=O)n2n1CC(COc1ccccc1)=C([C@H](O)CCc1ccccc1)[C@@H]2CO | -0.0946 | -0.342 | -0.313 | -1.54 (inactive) | 0.692 | -0.0688 | 0.0867 | 0.0711 | 0.291 | 1.03 | 0.676 | -2.17 | 0.892 | -0.833 | -0.556 | -0.0269 | -0.338 | -0.588 | 0.0355 | 0.5
CC=CC(O)C1C=CC2C(=O)N(c3ccccc3)C(=O)C2N1Nc1ccccc1F (stereo not given) | 0.32 | 1.24 | 0.76 | 0.095 (inactive) | 0.169 | -0.352 | 0.114 | -0.0808 | 0.0324 | 1.21 | 0.286 | -0.536 | -0.0207 | 0.416 | 0.213 | 0.339 | 0.429 | 1.07 | 0.0757 | 0.437
COCCOC(=O)N1C(=O)[C@@]2(c3cc(C#CC4=CCCCC4)ccc31)[C@H](c1ccccc1OCCO)N1[C@H](c3ccccc3)[C@H](c3ccccc3)OC(=O)[C@H]1[C@@H]2C(=O)N1CCCCCCC1 | 1.17 | 1.18 | -0.624 | -0.262 (inactive) | 1.04 | 1.26 | 0.173 | 0.974 | 0.818 | 0.451 | 1.38 | -2.94 | 0.225 | -0.529 | 0.258 | -0.0327 | -0.493 | -0.345 | 1.08 | 0.973
COCCCNC(=O)[C@@]1(Cc2ccccc2CN=[N+]=[N-])N=C(c2ccc(OCCCO)cc2)O[C@H]1c1ccccc1 | 1.06 | 0.432 | 0.825 | -0.645 (inactive) | 1.31 | 0.235 | -0.331 | 0.561 | -0.497 | 0.31 | 1.47 | -2.84 | -0.0313 | 1.34 | 0.475 | 0.0257 | 0.313 | 0.999 | 1.62 | 1.52
Cc1ccc(S[C@]2(C(=O)O)CC(=O)N(Cc3ccccc3Cl)[C@@H]2c2ccc(CO)cc2I)cc1 | 0.534 | 1.47 | -0.217 | -0.565 (inactive) | -0.054 | 0.202 | 0.0365 | 0.653 | 1.18 | 0.164 | -0.455 | -1.77 | 0.0515 | -0.326 | -0.952 | -0.483 | 0.209 | -1.13 | -0.421 | -0.338

From PubChem BioAssay
